Hits are enriched below; roughly 1.2% of the tested compounds scored in any of these assays.
RGS7-Gao reg – human RGS7-Galphao interaction regulation; Multiplexed bead flow cytometry, RGS7-Galphao binding; actives lie on both sides; binding response (% of control), % at 10 µM; 0.35% of 220,000 active; in the data active = binding response below about 49% or above about 150%; inconclusive = no clear call, values can overlap the other calls; inactive = in between;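 also: fluorescent Galphao held in activated GDP-AlF4 state binding bead-coupled RGS7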
Target sequence (P09471 whole entry, looked up): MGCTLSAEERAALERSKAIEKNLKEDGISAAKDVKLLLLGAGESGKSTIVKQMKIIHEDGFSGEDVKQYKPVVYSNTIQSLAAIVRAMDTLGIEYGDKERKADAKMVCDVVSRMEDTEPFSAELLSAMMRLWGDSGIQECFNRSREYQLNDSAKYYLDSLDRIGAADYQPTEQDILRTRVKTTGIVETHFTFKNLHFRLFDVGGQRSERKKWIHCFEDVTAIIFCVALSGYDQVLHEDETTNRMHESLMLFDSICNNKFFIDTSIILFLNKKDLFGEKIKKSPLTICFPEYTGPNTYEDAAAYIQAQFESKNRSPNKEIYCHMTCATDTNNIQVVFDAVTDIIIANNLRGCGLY
GSH fluor – GSH bead compound fluorescence profile. GSH beads flow cytometry, compound fluorescence 488/530 nm; hits give high values. 0.25% of 190,000 active. fluorescence (KMESF) at 10 µM; in the data active = fluorescence above about 89;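 also: glutathione beads carrying GST-tagged Bcl family fusion proteins plus one bare bead set; values are compound well signal with DMSO vehicle wells as background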
RGS8-Gao reg – regulators of human RGS8-Galphao interaction. response (percent of control binding), % at 10 µM. multiplexed bead flow cytometry, RGS8-Galphao binding; actives lie on both sides. 0.34% of 220,000 active. P09471. AID 1423; in the data active = response below about 60% or above about 140%; inactive = in between;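 also: Galphao activated as the GDP aluminium fluoride complex binding bead-coupled RGS8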
RGS4-Gao reg – modulates binding of RGS4 to human Galphao; AID 1415; Multiplexed bead flow cytometry; actives lie on both sides; 0.33% of 220,000 active; binding response (% of control), % at 10 µM; P09471; in the data active = binding response below about 49% or above about 150%; inactive = in between;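 also: fluorescent Galphao activated with aluminum fluoride binding bead-coupled RGS4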
RGS16-Gao – RGS16-Galphao interaction regulator (human); bead-based flow cytometry RGS16-Galphao binding, fluorescence; actives lie on both sides; O15492+P09471; 0.38% of 220,000 active; binding response (% of control), % at 10 µM; AID 1441;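 also: Galphao activated by GDP with aluminum fluoride before binding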
Avidin fluor – compound fluoresces at 488/530 nm on avidin beads. compound fluorescence 488/530 nm, flow cytometry; hits give high values. fluorescence (KMESF) at 10 µM. 0.38% of 220,000 active. AID 1775; in the data active = fluorescence above about 47
RGS-Gao – modulates binding between human RGS4 and Galphao. shares compounds with RGS16-Gao. RGS4–Galpha-o binding response, % at 10 µM. multiplexed bead flow cytometry, RGS–Galpha-o binding. AID 1504. 99% of 1,600 active;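 also: fluorescently labeled Galpha-o bound to GDP with aluminium fluoride binding biotinylated RGS beads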
Avidin counter – interferes with biotinylated probe binding to avidin beads | shares compounds with RGS16-Gao | streptavidin beads, fluorescein-biotin binding, flow cytometry | inhibition, % at 10 µM | 1,700 tested, under 10 active;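 active = inhibition above 50%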;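 also: median green fluorescence of gated singlet beads compared with DMSO control wells; 0% = DMSO wells and 100% = complete loss of bead fluorescence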
RGS8-Gao confirm – confirmation of regulators of human RGS8-Galphao interaction | binding response (% of control), % at 10 µM | shares compounds with RGS16-Gao | 3% of 1,700 active | bead-based flow cytometry RGS8-Galphao binding, fluorescence; actives lie on both sides | AID 1836; in the data active = binding response below about 72% or above about 130%; inactive = in between;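 also: Galphao activated as GDP AlF4 complex before binding bead RGS8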
RGS7-Gao confirm – RGS7-Galphao interaction regulation, single point confirmation. shares compounds with RGS16-Gao. bead-based flow cytometry RGS7-Galphao binding; actives lie on both sides. response (percent of control binding), % at 10 µM. 7.8% of 1,700 active; in the data active = response below about 75% or above about 130%; inactive = in between;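 also: fluorescent Galphao activated with GDP and aluminum fluoride binding bead-coupled RGS7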
RGS16-Gao single – confirmation of regulators of human RGS16-Galphao interaction | shares compounds with RGS16-Gao | bead-based flow cytometry, RGS16-Galphao binding; actives lie on both sides | response (% of control binding), % at 10 µM | 4% of 1,700 active | AID 1838; in the data active = response below about 74% or above about 130%; inactive = in between;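 also: Galphao activated as the GDP aluminium fluoride complex binding bead-coupled RGS16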
RGS4-Gao confirm – RGS4-Galphao interaction regulation, single point confirmation; 4% of 1,700 active; binding response (% of control), % at 10 µM; RGS4-Galphao binding, multiplexed bead flow cytometry; actives lie on both sides; AID 1840; shares compounds with RGS16-Gao; in the data active = binding response below about 74% or above about 130%; inactive = in between
RGS19-Gao single – RGS19-Galphao interaction regulation, single point confirmation; shares compounds with RGS16-Gao; bead-based flow cytometry RGS19-Galphao binding; actives lie on both sides; response (percent of control binding), % at 10 µM; 5% of 1,700 active; AID 1841; in the data active = response below about 50% or above about 160%; inactive = in between;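 also: 100% = no compound control and 0% = blank background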
* marks the source's active call; other numbers are inactive results; i = inactive; ? = inconclusive; · = no result shown; [ ] = another dose, or the depositor's remark. Unless noted, no rule for the calls is given here.

SMILES	RGS7-Gao reg	GSH fluor	RGS8-Gao reg	RGS4-Gao reg	RGS16-Gao	Avidin fluor	RGS-Gao	Avidin counter	RGS8-Gao confirm	RGS7-Gao confirm	RGS16-Gao single	RGS4-Gao confirm	RGS19-Gao single
CC(NC(=O)c1sc2cc([N+](=O)[O-])ccc2c1Cl)C(C)(C)C (configuration not stated)	98	10	80	98	15*	2	98*	1	65*	113	41*	89	16*
Cc1[nH]c2ccccc2c1/C=N/NC(=S)NCc1ccccc1	?	17	106	159*[activator]	159	34	·	1	110	226*[activator]	146*[activator]	165*[activator]	294*[activator]
CC1CCN(CC(CS(=O)(=O)c2ccc([N+](=O)[O-])cc2)N2CCC(C)CC2)CC1 (configuration not stated)	?	·	98	95	94	10	·	·	·	·	·	·	·
COc1cc(/C=C2\C(=N)N3N=CSC3=NC2=O)cc(Br)c1OC(=O)c1ccco1	102	14	100	102	102	9	·	·	·	·	·	·	·
O=C(CSc1ncn[nH]1)Nc1ccc(S(=O)(=O)Nc2ncccn2)cc1	101	21	101	97	104	6	·	·	·	·	·	·	·
COc1ccc(OCCOC(=O)c2cccc(-n3cnnn3)c2)cc1	17*	19	29*	15*	4.0*	-1	·	1	101	97	101	100	93
CC1CCN(S(=O)(=O)c2cccc(C(=O)NCc3cccs3)c2)CC1	100	28	100	102	104	7	·	·	·	·	·	·	·
O=C(C[n+]1ccc(-c2nnc3n2CCC3)cc1)c1ccc(Cl)c(Cl)c1	·	7	103	100	105	6	·	2	96	82	92	89	67
CCOC(=O)C1CCCN(C(=O)/C=C/c2ccc(Cl)cc2)C1 (configuration not stated)	106	21	101	104	109	4	·	·	·	·	·	·	·
CCCCNC(=O)CN(CCc1ccccc1)S(C)(=O)=O	133	12	108	169*[activator]	149	23	·	i	107	118	110	114	109
Cc1ccc(Cl)cc1N(CC(=O)NC1CCCCC1)S(C)(=O)=O	197*[activator]	14	247*[activator]	180*[activator]	i	11	·	-2	103	108	104	102	106
CCN(CCNC(=O)CN(C)S(=O)(=O)c1cccc2nsnc12)c1ccccc1	109	11	108	109	109	23	·	·	·	·	·	·	·
c1ccc(C2CCC(N3CCNCC3)CC2)cc1 (configuration not stated)	122	10	141*[activator]	120	250*[activator]	6	120*	-1	103	94	97	93	102
CCOC(=O)c1c(NC(=O)C2CCCO2)sc(C(N)=O)c1C (configuration not stated)	113	4	133	111	295*[activator]	15	111*	-1	100	88	100	93	93
O=C(NCc1ccccn1)C1CCN(Cc2cnn(-c3ccccc3)c2-n2cccc2)CC1	·	27	·	136	·	·	·	0	96	96	96	96	95
COc1ccc(/C=C/c2nnc(NC(C)=O)s2)cc1	?	·	110	158*[activator]	144	44	·	-2	100	106	101	102	106
Cc1ccc2c(CC(=O)O)coc2c1	106	24	102	103	106	15	·	·	·	·	·	·	·

Screening data: PubChem, NMMLSC
